Holding throughout (test): DAPPL (digital affinity profiling via proximity ligation, sequencing); 10 mM Tris-HCl pH 7.5, 50 mM NaCl, 1 mM DTT, 4% glycerol, room temperature, 30 min; GST-TFs on glutathione beads, 16-mer random dsDNA library, 0.1% formaldehyde crosslink after washing; high values mean tight binding
Experiment [1] deals with T1, FEV (Homo sapiens, UniProt Q99581 1-238).
T1 sequence: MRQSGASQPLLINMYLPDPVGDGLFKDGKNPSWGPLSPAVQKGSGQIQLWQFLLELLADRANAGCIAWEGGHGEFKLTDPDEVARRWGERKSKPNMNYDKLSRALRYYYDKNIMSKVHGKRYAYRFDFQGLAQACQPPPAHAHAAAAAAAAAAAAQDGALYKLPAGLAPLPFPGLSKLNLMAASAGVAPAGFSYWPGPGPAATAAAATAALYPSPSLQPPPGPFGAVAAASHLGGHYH
The conditions noted are these: protein: recombinant; tags: N-terminal GST; dsDNA, one strand shown. The method, boiled down:
(§1)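 Binding signal is each hexamer's read frequency for a factor divided by its frequency in the tag-only sample. The factors were GST-fused human transcription factors from yeast, captured on glutathione beads, DNA-barcoded and pooled with that sample. Pools were incubated with 200 nmole of a random double-stranded 16-mer DNA library in Tris/NaCl/DTT/glycerol buffer at room temperature for 30 min, then washed, crosslinked with 0.1% formaldehyde, proximity-ligated with BsaI/T4 ligase (1 h, 37 °C), PCR-amplified and sequenced on an Illumina NextSeq500.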

Experiment [2] addresses ETV5 (Homo sapiens, UniProt P41161 1-510). The conditions noted are these: protein: recombinant; tags: N-terminal GST; dsDNA, one strand shown. The method in brief:
as §1

Experiment [3] addresses HSF1 (Homo sapiens, UniProt Q00613 1-529). The conditions noted are these: protein: recombinant; tags: N-terminal GST; chain copies: 3; dsDNA, one strand shown. The method in brief: as §1
For experiment [4], the target named is T2, SPIC (Homo sapiens, UniProt Q8N5J4 1-248).
T2 sequence: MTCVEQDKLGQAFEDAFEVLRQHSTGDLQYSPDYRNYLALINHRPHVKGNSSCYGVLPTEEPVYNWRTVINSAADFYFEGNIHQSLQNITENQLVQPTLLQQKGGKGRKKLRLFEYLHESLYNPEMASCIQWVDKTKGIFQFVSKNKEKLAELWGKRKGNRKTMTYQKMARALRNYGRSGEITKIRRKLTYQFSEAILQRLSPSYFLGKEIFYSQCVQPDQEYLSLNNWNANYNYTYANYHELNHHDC
The following applies: protein: recombinant; tags: N-terminal GST; dsDNA, one strand shown. The method in brief:
as §1

Experiment [5] addresses ELF4 (Homo sapiens, UniProt Q99607 1-663). The following applies: protein: recombinant; tags: N-terminal GST; dsDNA, one strand shown. The method, boiled down: as §1
In experiment [6] the target is T3, ELK4 (Homo sapiens, UniProt P28324-2 1-405).
T3 sequence: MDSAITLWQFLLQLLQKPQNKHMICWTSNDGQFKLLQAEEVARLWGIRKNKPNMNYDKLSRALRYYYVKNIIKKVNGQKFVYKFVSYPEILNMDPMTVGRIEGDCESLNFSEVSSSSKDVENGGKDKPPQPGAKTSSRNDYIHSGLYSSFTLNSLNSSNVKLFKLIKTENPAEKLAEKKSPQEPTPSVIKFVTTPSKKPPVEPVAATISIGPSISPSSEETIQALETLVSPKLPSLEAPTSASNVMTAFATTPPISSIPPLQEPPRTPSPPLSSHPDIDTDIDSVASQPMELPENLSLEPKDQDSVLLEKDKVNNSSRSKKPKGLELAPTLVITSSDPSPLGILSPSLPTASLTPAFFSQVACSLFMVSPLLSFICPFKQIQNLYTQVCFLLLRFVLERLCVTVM
The conditions noted are these: protein: recombinant; tags: N-terminal GST; dsDNA, one strand shown. The method, boiled down:
as §1

Experiment [7] addresses T4, ETV2 (Homo sapiens, UniProt O00321 1-342).
T4 sequence: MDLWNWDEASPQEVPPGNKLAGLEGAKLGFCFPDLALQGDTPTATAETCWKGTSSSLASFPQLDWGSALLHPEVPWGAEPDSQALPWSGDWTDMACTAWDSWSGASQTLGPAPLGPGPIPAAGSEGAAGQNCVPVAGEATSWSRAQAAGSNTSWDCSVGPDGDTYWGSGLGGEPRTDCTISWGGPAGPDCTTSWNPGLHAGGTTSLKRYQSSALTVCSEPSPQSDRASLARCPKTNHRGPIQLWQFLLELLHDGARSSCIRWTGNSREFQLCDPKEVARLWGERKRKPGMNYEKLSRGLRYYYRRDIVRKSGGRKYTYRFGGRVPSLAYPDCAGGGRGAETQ
The conditions noted are these: protein: recombinant; tags: N-terminal GST; dsDNA, one strand shown. The method in brief: as §1

The target of experiment [8] is T5, ELF3 (Homo sapiens, UniProt P78545 1-371).
T5 sequence: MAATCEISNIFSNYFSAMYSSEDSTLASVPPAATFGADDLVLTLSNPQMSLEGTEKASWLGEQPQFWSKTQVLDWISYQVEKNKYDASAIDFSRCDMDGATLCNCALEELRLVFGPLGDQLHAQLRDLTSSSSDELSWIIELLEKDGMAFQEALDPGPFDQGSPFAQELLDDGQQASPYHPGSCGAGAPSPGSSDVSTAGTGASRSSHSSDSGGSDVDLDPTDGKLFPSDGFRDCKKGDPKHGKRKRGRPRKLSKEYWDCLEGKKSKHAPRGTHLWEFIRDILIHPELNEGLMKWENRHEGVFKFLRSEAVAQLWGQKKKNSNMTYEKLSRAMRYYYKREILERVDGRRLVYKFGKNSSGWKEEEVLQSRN
The conditions noted are these: protein: recombinant; tags: N-terminal GST; dsDNA, one strand shown. The method in brief: as §1

In experiment [9] the target is CRX (Homo sapiens, UniProt O43186 1-299). The following applies: protein: recombinant; tags: N-terminal GST; dsDNA, one strand shown. The method in brief: as §1
CRX, sequence (O43186 whole entry): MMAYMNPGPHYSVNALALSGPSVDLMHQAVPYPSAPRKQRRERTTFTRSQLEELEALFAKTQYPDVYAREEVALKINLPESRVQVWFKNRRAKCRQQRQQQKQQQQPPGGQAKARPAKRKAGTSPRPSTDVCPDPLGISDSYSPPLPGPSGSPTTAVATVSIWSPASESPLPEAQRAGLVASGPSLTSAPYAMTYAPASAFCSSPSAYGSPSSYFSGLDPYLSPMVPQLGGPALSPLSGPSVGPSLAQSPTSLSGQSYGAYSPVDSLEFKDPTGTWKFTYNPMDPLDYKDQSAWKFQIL
Experiment [10] deals with ETV1 (Homo sapiens, UniProt P50549 1-477). The following applies: protein: recombinant; tags: N-terminal GST; dsDNA, one strand shown. The method in brief:
as §1

Experiment [11] addresses T6, ERF (Homo sapiens, UniProt P50548 1-548).
T6 sequence: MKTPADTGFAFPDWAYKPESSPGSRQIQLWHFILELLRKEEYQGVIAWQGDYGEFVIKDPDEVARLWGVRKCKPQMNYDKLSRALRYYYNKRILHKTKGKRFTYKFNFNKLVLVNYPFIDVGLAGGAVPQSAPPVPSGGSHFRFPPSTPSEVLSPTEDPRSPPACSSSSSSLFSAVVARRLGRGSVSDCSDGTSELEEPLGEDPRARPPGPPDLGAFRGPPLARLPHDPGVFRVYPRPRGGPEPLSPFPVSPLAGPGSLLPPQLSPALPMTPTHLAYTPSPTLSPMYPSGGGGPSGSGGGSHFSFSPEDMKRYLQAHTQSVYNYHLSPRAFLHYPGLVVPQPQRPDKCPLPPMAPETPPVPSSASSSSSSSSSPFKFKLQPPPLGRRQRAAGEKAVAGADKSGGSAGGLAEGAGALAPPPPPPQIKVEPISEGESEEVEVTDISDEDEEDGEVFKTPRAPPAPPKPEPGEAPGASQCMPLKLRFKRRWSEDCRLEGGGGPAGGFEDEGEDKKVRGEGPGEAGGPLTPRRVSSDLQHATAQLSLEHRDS
The conditions noted are these: protein: recombinant; tags: N-terminal GST; dsDNA, one strand shown. The method, boiled down: as §1

For experiment [12], the target named is T7, ETV3L (Homo sapiens, UniProt Q6ZN32 1-361).
T7 sequence: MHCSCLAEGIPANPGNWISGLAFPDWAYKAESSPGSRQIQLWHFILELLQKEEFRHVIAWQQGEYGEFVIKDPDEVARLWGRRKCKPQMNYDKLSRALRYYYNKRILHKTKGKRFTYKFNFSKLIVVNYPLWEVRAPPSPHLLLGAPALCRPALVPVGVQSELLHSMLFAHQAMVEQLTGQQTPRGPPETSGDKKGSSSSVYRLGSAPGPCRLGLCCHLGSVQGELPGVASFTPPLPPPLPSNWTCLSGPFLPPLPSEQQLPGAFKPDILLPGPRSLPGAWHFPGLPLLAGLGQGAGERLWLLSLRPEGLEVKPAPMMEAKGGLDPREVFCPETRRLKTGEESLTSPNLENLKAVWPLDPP
The following applies: protein: recombinant; tags: N-terminal GST; dsDNA, one strand shown. The method, boiled down:
as §1

For experiment [13], the target named is T8, ETS2 (Homo sapiens, UniProt P15036 1-469).
T8 sequence: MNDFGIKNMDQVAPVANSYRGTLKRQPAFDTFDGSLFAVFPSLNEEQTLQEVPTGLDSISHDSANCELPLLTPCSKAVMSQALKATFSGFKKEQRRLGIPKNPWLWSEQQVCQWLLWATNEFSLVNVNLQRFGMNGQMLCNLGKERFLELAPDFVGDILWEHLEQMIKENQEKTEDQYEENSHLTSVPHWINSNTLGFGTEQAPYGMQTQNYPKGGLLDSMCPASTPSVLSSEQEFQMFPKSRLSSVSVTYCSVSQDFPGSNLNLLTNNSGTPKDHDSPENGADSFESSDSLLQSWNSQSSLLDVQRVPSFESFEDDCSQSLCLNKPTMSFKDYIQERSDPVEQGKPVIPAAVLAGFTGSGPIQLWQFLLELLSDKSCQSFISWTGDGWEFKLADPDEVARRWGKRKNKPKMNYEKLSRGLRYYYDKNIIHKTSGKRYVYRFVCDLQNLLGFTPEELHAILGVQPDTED
The following applies: protein: recombinant; tags: N-terminal GST; dsDNA, one strand shown. The method, boiled down: as §1

Experiment [14] has as its target T9, SPDEF (Homo sapiens, UniProt O95238 1-335).
T9 sequence: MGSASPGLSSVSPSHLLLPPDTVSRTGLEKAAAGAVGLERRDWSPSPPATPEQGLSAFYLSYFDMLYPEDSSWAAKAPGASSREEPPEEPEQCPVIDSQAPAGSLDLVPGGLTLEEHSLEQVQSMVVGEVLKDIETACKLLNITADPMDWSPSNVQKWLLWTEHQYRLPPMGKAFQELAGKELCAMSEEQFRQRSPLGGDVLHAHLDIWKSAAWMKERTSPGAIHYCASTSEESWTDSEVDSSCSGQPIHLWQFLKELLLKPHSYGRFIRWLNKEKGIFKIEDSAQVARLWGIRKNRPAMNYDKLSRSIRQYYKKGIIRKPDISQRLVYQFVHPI
The following applies: protein: recombinant; tags: N-terminal GST; dsDNA, one strand shown. The method in brief: as §1

The target in experiment [15] is T10, ETV7 (Homo sapiens, UniProt Q9Y603 1-341).
T10 sequence: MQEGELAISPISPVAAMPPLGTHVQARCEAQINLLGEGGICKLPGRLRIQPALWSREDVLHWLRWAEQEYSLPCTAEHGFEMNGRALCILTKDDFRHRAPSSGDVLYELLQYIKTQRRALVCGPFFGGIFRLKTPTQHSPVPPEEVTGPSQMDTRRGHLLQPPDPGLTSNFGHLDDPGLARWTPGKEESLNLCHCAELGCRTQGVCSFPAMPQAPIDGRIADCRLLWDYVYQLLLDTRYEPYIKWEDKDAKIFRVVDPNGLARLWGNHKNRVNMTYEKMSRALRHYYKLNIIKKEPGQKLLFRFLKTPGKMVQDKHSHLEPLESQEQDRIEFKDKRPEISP
The following applies: protein: recombinant; tags: N-terminal GST; dsDNA, one strand shown. The method, boiled down:
as §1

Experiment [16] concerns the target T11, ELF5 (Homo sapiens, UniProt Q9UKW6-2 1-255).
T11 sequence: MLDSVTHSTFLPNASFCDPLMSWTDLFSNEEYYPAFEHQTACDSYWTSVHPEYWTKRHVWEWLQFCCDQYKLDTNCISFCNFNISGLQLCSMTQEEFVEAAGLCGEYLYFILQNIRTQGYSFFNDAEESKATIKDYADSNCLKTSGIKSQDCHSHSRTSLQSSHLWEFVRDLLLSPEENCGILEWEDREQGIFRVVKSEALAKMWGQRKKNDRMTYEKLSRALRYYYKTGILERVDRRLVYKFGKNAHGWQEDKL
The following applies: protein: recombinant; tags: N-terminal GST; dsDNA, one strand shown. The method, boiled down: as §1

In experiment [17] the target is T12, ETV3 (Homo sapiens, UniProt P41162-2 1-143).
T12 sequence: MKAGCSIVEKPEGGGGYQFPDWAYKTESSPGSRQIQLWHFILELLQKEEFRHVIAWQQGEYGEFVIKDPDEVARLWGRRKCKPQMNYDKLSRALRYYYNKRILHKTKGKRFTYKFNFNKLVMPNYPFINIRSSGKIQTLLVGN
The following applies: protein: recombinant; tags: N-terminal GST; dsDNA, one strand shown. The method in brief:
as §1

Experiment [18] has as its target ETV6 (Homo sapiens, UniProt P41212 1-452). The conditions noted are these: protein: recombinant; tags: N-terminal GST; dsDNA, one strand shown. The method in brief:
as §1

HSF1, sequence (Q00613 whole entry): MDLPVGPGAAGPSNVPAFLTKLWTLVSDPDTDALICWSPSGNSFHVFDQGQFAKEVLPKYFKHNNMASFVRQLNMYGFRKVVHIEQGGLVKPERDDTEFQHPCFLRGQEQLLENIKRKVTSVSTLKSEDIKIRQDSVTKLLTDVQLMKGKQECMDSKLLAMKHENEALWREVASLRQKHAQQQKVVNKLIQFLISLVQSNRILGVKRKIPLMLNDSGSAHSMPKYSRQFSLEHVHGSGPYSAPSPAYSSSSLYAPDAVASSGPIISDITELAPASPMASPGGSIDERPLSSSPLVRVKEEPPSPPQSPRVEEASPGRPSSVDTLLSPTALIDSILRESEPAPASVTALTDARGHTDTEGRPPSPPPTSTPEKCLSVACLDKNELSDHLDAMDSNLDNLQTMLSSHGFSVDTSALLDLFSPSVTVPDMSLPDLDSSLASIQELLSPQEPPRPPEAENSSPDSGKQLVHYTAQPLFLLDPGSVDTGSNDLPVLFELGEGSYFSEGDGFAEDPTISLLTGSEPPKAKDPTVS
ETV5, sequence (P41161 whole entry): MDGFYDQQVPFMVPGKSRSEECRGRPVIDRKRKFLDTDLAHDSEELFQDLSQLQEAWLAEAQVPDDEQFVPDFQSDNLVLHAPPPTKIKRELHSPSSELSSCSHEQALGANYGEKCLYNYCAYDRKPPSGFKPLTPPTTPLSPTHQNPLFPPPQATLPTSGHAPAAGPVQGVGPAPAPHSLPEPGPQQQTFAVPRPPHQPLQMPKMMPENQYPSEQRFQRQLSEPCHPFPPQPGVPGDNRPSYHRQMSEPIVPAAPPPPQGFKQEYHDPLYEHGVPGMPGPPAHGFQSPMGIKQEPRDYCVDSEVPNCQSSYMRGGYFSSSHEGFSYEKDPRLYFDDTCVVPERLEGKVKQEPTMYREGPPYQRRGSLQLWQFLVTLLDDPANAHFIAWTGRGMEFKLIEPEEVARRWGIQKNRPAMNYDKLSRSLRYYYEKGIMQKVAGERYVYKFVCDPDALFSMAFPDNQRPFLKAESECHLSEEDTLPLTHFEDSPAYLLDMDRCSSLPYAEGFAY
ETV6, sequence (P41212 whole entry): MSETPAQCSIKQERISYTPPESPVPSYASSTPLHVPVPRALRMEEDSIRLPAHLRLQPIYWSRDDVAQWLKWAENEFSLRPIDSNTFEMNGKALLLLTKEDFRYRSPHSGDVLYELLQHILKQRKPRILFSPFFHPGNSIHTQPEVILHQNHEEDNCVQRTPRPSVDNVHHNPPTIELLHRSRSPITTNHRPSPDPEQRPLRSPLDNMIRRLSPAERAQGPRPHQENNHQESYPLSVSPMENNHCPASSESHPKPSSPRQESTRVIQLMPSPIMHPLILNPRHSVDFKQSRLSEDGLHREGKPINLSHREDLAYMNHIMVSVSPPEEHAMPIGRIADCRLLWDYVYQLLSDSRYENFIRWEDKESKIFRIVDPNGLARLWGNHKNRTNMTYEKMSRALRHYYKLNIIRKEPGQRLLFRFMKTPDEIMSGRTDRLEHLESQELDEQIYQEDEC
ELF4, sequence (Q99607 whole entry): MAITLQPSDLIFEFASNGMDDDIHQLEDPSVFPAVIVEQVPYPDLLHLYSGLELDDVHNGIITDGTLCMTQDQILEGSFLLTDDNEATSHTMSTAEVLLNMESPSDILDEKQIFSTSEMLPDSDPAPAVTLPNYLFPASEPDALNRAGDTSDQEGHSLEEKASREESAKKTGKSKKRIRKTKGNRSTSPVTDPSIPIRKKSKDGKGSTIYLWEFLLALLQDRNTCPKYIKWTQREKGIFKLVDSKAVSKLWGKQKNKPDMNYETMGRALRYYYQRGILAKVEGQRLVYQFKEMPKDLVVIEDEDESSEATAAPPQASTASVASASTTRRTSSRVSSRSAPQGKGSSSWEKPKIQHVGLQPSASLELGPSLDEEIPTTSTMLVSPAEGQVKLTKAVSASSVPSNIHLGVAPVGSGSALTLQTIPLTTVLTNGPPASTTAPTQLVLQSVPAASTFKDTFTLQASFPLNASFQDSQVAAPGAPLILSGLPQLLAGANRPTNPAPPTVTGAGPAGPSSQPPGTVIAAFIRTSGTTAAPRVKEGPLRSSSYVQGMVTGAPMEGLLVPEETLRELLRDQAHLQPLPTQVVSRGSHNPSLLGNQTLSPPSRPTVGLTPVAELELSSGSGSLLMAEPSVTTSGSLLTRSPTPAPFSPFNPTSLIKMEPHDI
ETV1, sequence (P50549 whole entry): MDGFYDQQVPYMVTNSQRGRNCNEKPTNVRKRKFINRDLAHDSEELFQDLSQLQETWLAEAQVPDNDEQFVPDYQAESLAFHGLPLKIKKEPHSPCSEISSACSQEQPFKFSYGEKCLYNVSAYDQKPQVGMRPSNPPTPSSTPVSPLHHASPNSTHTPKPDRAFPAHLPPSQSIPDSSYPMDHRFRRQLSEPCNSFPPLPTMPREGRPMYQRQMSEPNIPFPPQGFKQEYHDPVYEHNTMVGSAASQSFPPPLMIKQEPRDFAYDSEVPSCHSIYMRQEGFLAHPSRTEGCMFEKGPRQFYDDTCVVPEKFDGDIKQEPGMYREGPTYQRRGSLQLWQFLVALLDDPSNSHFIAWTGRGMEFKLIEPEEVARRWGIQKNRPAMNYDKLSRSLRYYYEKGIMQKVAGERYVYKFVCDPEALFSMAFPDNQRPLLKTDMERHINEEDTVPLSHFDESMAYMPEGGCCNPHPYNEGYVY

As to TTCTTC, the binding signal is 1.66 fold enrichment (6-mer frequency, TF over GST control) in [1]; 1.87 fold enrichment (6-mer frequency, TF over GST control) in [2]; 2.07 fold enrichment (6-mer frequency, TF over GST control) in experiment [3]; 1.74 fold enrichment (6-mer frequency, TF over GST control) in [4]; 1.81 fold enrichment (6-mer frequency, TF over GST control) in [5]; 1.69 fold enrichment (6-mer frequency, TF over GST control) in experiment [6]. The binding signal in experiment [7] is 1.83 fold enrichment (6-mer frequency, TF over GST control); in experiment [8], 1.74 fold enrichment (6-mer frequency, TF over GST control); in experiment [9] it was 1.44 fold enrichment (6-mer frequency, TF over GST control); in experiment [10], 1.9 fold enrichment (6-mer frequency, TF over GST control); in [11], 1.78 fold enrichment (6-mer frequency, TF over GST control); in experiment [12], 1.83 fold enrichment (6-mer frequency, TF over GST control). The binding signal in experiment [13] was 1.7 fold enrichment (6-mer frequency, TF over GST control); in [14] it was 1.72 fold enrichment (6-mer frequency, TF over GST control); in [15], 1.7 fold enrichment (6-mer frequency, TF over GST control); in experiment [16], 2.02 fold enrichment (6-mer frequency, TF over GST control); in experiment [17], 1.8 fold enrichment (6-mer frequency, TF over GST control); in experiment [18], 1.93 fold enrichment (6-mer frequency, TF over GST control).

Values taken from paper PMC7862700, “An all-to-all approach to the identification of sequence-specific readers for epigenetic DNA modifications on cytosine”.
